The whole screen tested about 290,000 compounds, of which about 4,200 (1.4%) were called active. For the sample, actives were picked, then their nearest neighbours and some compounds at random. A number with no mark means an inactive call.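 The calls were made as follows: active = binding response more than 3 SD above or below the average of its plate-row segment, actives on both sides; inconclusive = wells at one plate position flagged as instrument error; inactive = the rest.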
The molecules below were run against Mitogen-activated protein kinase kinase kinase 3 (Homo sapiens) (UniProt Q99759) (assay: compounds raising or lowering MEK5 association with MEKK3 PB1 – biochemical, wildtype MEKK3, multiplex bead flow cytometry, Alexa488-MEK5, primary screen (AID 1529;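 also: Alexa488 bead fluorescence after subtracting the streptavidin-only scavenger bead signal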)). Details: bead-based flow cytometry, Alexa488-MEK5 binding to MEKK3; at 10 µM; actives lie on both sides; 0 = blocked by unlabeled MEK5, 100 = vehicle.
Sequence of Mitogen-activated protein kinase kinase kinase 3 (Homo sapiens) (Q99759 whole entry, looked up): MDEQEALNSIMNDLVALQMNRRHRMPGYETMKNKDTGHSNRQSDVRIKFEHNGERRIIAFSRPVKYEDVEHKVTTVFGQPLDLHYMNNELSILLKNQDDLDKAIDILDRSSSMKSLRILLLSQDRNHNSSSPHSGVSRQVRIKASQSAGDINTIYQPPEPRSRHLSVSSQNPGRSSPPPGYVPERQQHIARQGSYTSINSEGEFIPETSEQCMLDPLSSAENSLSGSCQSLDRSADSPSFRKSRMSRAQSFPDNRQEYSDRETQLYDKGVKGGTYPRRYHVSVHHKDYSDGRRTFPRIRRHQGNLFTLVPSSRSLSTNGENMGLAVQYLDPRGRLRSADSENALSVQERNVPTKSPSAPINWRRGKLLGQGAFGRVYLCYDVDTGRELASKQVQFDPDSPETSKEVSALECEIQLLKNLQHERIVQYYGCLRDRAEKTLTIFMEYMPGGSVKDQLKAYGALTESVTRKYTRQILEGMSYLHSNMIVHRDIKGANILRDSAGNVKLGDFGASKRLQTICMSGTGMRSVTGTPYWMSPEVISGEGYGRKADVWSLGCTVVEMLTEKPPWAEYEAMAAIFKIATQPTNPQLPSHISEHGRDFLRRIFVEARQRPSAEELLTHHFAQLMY

| Structure (SMILES) | binding response (% of control) |
| --- | --- |
| NS(=O)(=O)c1ccc(NC(=O)COC(=O)c2ccco2)cc1 | 98% |
| Cc1cc(C)cc(N(CC(=O)N2CC=C(c3ccccc3)CC2)S(=O)(=O)c2c(C)noc2C)c1 | 112% |
| C=C(C)C1CC=C(C)/C(=N/NC(=O)CCCNc2cccc(C)c2)C1 (stereo unspecified) | 97% |
| COc1ccc(C(=O)NC(=S)NC2CCCCC2)cc1 | 106% |
| CC(=O)Nc1ccc(NC(=S)NC(=O)c2ccc([N+](=O)[O-])c(C)c2)cc1 | 97% |
| CC(C)(C)NC(=O)Cn1cnc([N+](=O)[O-])n1 | 1% [inhibitor] (active) |
| Cc1cc(=O)cc(C)n1-c1ccc(Cl)c(Cl)c1 | 96% |
| COCCOC(=O)C1=C(C)Nc2nc(C)nn2C1c1ccccc1 (stereo unspecified) | 97% |
| O=C(O)c1ccc(NC(=O)c2ccc(COc3ccc(Cl)cc3)o2)cc1 | 103% |
| O=S(=O)(c1ccccc1)N1CN(Cc2ccc(F)cc2)c2nc3ccccc3nc21 | 85% |
| Cc1cc(-c2csc(N)n2)c(C)n1Cc1ccccc1 | 91% |
| Fc1ccccc1COc1cccc2cccnc12 | 105% |
| Cc1cc(S(=O)(=O)NCC(C)C)ccc1OCC(=O)NC1CC1 | 102% |
| Cc1nn(-c2ccccc2)c(C)c1NC(=O)CCl | 138% (active) |
| Cn1c(=O)c2sccc2n(Cc2ccc(Br)cc2)c1=O | 101% |
| Cc1ccc(CNC(=O)Cn2c(=O)c3sccc3n(Cc3cccc([N+](=O)[O-])c3)c2=O)cc1 | 141% (active) |
| Cc1cc(N2CCOCC2)nc2ccc(NC(=S)N3CCN(Cc4ccccc4)CC3)cc12 | 92% |
| O=C(Cc1ccccc1)Nc1cccc(NC(=O)c2ccccc2)c1 | 98% |
| COc1ccc(CNc2nnnn2C)cc1 | 51% [inhibitor] (active) |
| COCCNC(=S)Nc1cc(S(=O)(=O)N2CCOCC2)ccc1N1CCCCC1 | 99% |
| C=CCn1c(-c2ccc3[nH]c(C)c(C)c3c2)n[nH]c1=S | 105% |
| COc1ccc(Cl)cc1NC(=O)CCS(=O)(=O)c1cc2c(cc1C)NC(=O)CO2 | 104% |
| O=c1c(/C=N/O)coc2ccc(Cl)cc12 | 48% [inhibitor] (active) |
| CCOC(=O)CSc1nnc(CNc2nc(-c3ccccc3)cs2)n1C | 92% |
| O=C(CCn1nnc2ccccc2c1=O)N[C@@H](Cc1c[nH]c2ccccc12)C(=O)O | 98% |
| CC(=O)c1c(C)oc2ccc(NS(=O)(=O)c3ccc(C(=O)O)cc3)cc12 | 99% |

— PubChem BioAssay AID1529 (NMMLSC, 2009)
